Structures are written as SMILES. This is part of a sample that, as a whole, favours compounds with a hit. Of some 83,000 tested, about 20% had one in any assay.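 In brief: 96-well plates, 48 h treatment, single concentration, percent growth endpoint.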 Unmarked numbers belong to inactive results. Activity calls are given as the source filed them. How the source made its calls: active means growth percent below 10; inactive means the rest.

What all share (test): NCI-60 one-dose screen, 48 h (100 = growth as untreated, 0 = no growth, -100 = all killed)
One test deals with NCI-H226 lung. To be noted: 10 µM.
The test system of another test is NCI-H322M lung. To be noted: 10 µM.
The subject of the next test is HOP-62 NSCLC. To be noted: 10 µM.
For a further test, the system named is NCI-H460 lung. To be noted: 10 µM.
The next test deals with A549/ATCC NSCLC. To be noted: 10 µM.
The subject of the next test is 786-0 renal. To be noted: 10 µM.
In the next test the test system is COLO 205 colon. The following applies: 10 µM.
A further test has as its system DU-145 prostate. To be noted: 10 µM.
A further test relates to SF-268 CNS. To be noted: 10 µM.
Another test relates to SF-295 CNS. To be noted: 10 µM.
A further test concerns SF-539 CNS. To be noted: 10 µM.
A further test concerns HCT-15 colon. The following applies: 10 µM.
The next test concerns HT29 colon. The following applies: 10 µM.
A further test relates to SNB-75 CNS. The following applies: 10 µM.
The next test deals with SNB-19 CNS. To be noted: 10 µM.
The next test has as its system PC-3 prostate. To be noted: 10 µM.
The next test deals with EKVX NSCLC. To be noted: 10 µM.
In another test the test system is UO-31 renal. To be noted: 10 µM.
Another test deals with ACHN renal. To be noted: 10 µM.
A further test relates to HL-60(TB) leukemia. To be noted: 10 µM unless noted.

Consider `N#Cc1nc(-c2ccccc2)oc1N1CCC(S(=O)(=O)F)CC1`, for which the growth in the test with NCI-H226 lung is 98.4%; in the test on NCI-H322M lung it was 115%; with HOP-62 NSCLC, 95.9%; in the test with NCI-H460 lung it was 106%; with A549/ATCC NSCLC it was 102%; with 786-0 renal, 81.5%. The growth with COLO 205 colon is 114%; with DU-145 prostate it was 101%; with SF-268 CNS, 92.3%; in the test on SF-295 CNS it was 100%; with SF-539 CNS, 91.1%; in the test with HCT-15 colon, 103%. Further, the growth in the test on HT29 colon was 102%; with SNB-75 CNS it was 102%; with SNB-19 CNS, 98.6%; in the test on PC-3 prostate, 99.3%; in the test on EKVX NSCLC, 103%; with UO-31 renal it was 86.7%. Moreover, the growth is 94.6% in the test on ACHN renal and 98.6% in the test on HL-60(TB) leukemia.

As to `C/C=C\C(=O)O[C@@H]1CC2O[C@@H]3C=C(C)C(=O)C[C@]3(C)[C@]1(C)[C@]21CO1`, the growth in the test on NCI-H226 lung is -20.5% (active); in the test on NCI-H322M lung, -11% (active); in the test on HOP-62 NSCLC, -32.6% (active); in the test on NCI-H460 lung, 0.808% (active); with A549/ATCC NSCLC it was -5.19% (active); in the test with 786-0 renal, -20.2% (active). Also, the growth with COLO 205 colon is -55.3% (active); in the test on DU-145 prostate, -15.1% (active); in the test with SF-268 CNS, 0.463% (active); in the test on SF-295 CNS, -18.2% (active); in the test on SF-539 CNS, -31.9% (active); in the test with HCT-15 colon, -5% (active). Besides, the growth in the test with HT29 colon is -33.4% (active); with SNB-75 CNS, -14.8% (active); in the test with SNB-19 CNS, -10.5% (active); in the test with PC-3 prostate it was -2.85% (active); in the test with EKVX NSCLC, -2.36% (active); in the test with UO-31 renal, -12.4% (active). Besides, the figures for the growth in the test on ACHN renal and in the test with HL-60(TB) leukemia were -28.6% (active) and -47.3% (active), respectively.

`CC(=O)O[C@@H]1C[C@H]2O[C@@H]3C=C(C)CC[C@]3(C)[C@]1(C)[C@]21CO1`: the growth with NCI-H226 lung is 22.3%; in the test with NCI-H322M lung it was 18.8%; with HOP-62 NSCLC it was 6.11% (active); in the test with NCI-H460 lung, 6.94% (active); with A549/ATCC NSCLC, 12.8%; with 786-0 renal it was 7.07% (active). For the same compound, the growth in the test with COLO 205 colon was -61.3% (active); in the test with DU-145 prostate it was 16.8%; in the test on SF-268 CNS, 15.3%; in the test on SF-295 CNS it was 34.1%; with SF-539 CNS, -23.1% (active); in the test with HCT-15 colon, 3.87% (active). Further, the growth in the test with HT29 colon was 8.97% (active); with SNB-75 CNS it was 29.4%; in the test with SNB-19 CNS it was 3.18% (active); in the test on PC-3 prostate, 24.8%; in the test with EKVX NSCLC, 26%; in the test with UO-31 renal it was 53.3%. Besides, the growth with ACHN renal was 23%; with HL-60(TB) leukemia, -33.9% (active).

Regarding `COc1cc2c(O[C@@H]3OC[C@H](O)[C@H](O)[C@H]3O)c3c(c(-c4ccc5c(c4)OCO5)c2cc1OC)C(=O)OC3`, the growth in the test with NCI-H226 lung was 80.7%; in the test with NCI-H322M lung, 82%; in the test with HOP-62 NSCLC it was 59.1%; in the test on NCI-H460 lung, 71.9%; with A549/ATCC NSCLC, 91%; in the test on 786-0 renal, 78.9%. Moreover, the growth in the test on COLO 205 colon was 11.6%; in the test with DU-145 prostate, 53.2%; in the test with SF-268 CNS, 66.7%; in the test on SF-295 CNS it was 40.5%; in the test on SF-539 CNS, 53.6%; in the test with HCT-15 colon, 70.3%. The growth in the test on HT29 colon was 38.6%; with SNB-75 CNS it was 18%; in the test on SNB-19 CNS, 97%; with PC-3 prostate, 67.1%; in the test with EKVX NSCLC, 70%; in the test with UO-31 renal it was 82.2%. Further, the growth in the test with ACHN renal is 67.6%; with HL-60(TB) leukemia, 32.6%.

In the case of `CC1=C2C(=O)[C@](C)(CO)C=C2C(=O)[C@](C)(O)C12CC2`, the growth in the test on NCI-H226 lung is 74.7%; with NCI-H322M lung, 61.6%; in the test on HOP-62 NSCLC, 22%; in the test on NCI-H460 lung it was 5.34% (active); in the test on A549/ATCC NSCLC, 13.2%; in the test on 786-0 renal it was 5.58% (active). Also, the growth with COLO 205 colon was -12.1% (active); in the test on DU-145 prostate, 7.23% (active); in the test on SF-268 CNS, 10.5%; in the test with SF-295 CNS, 6.45% (active); in the test with SF-539 CNS, 4.6% (active); in the test with HCT-15 colon it was -9.55% (active). Further, the growth with HT29 colon was 2.57% (active); in the test on SNB-75 CNS, 38.9%; in the test with SNB-19 CNS, 60.2%; in the test on PC-3 prostate, 21.6%; in the test on EKVX NSCLC it was 64.7%; in the test on UO-31 renal it was -20.7% (active). The growth with ACHN renal is -21.9% (active); in the test on HL-60(TB) leukemia, -21.6% (active).

With `CC1=C2C(=C[C@@](C)(COC(=O)c3ccc(S(=O)(=O)F)cc3)[C@@H]2O)C(=O)[C@](C)(O)C12CC2`, the growth with NCI-H226 lung was -24.4% (active); in the test on NCI-H322M lung, -5.82% (active); in the test with HOP-62 NSCLC, -17.7% (active); in the test with NCI-H460 lung it was -33.3% (active); with A549/ATCC NSCLC, -11% (active); with 786-0 renal, -37.7% (active). Besides, the growth is -58.5% (active) in the test with COLO 205 colon; -20.4% (active) in the test on DU-145 prostate; -12% (active) in the test with SF-268 CNS; -5.19% (active) with SF-295 CNS; -67.8% (active) in the test with SF-539 CNS; -20.2% (active) with HCT-15 colon. Further, the growth in the test with HT29 colon was -17.9% (active); with SNB-75 CNS, -51.6% (active); in the test with SNB-19 CNS, 3.51% (active); in the test on PC-3 prostate, -3.96% (active); with EKVX NSCLC it was -4.53% (active); in the test with UO-31 renal it was -21.4% (active). Also, in the test on ACHN renal, the growth was 0.0222% (active).

Turning to `CC(C)(O)/C=C/C(=O)[C@](C)(O)[C@H]1[C@H](O)C[C@@]2(C)[C@H]3CC=C4[C@@H](C[C@H](O)C(=O)C4(C)C)[C@]3(C)C(=O)C[C@]12C`, the growth was 12.7% in the test on NCI-H226 lung; 32.3% in the test on NCI-H322M lung; 5.78% (active) in the test with HOP-62 NSCLC; 15.6% with NCI-H460 lung; 10.1% in the test with A549/ATCC NSCLC; 1.91% (active) in the test on 786-0 renal. Further, the growth in the test on COLO 205 colon is 34.3%; with DU-145 prostate, 14%; in the test on SF-268 CNS, -3.28% (active); in the test on SF-295 CNS, 7.51% (active); with SF-539 CNS, -31.5% (active); in the test on HCT-15 colon, 7.53% (active). In addition, the growth with HT29 colon was 3.2% (active); in the test on SNB-75 CNS, -39.4% (active); in the test on SNB-19 CNS, 8.14% (active); with PC-3 prostate, 11.4%; with EKVX NSCLC, 18.4%; with UO-31 renal it was -52.7% (active). The growth is -1.68% (active) with ACHN renal and -3.29% (active) in the test with HL-60(TB) leukemia.

(Values after PubChem BioAssay (NCI).)
